This is a sample that favours compounds with a hit; in the whole collection about 2.2% have one here.
BaF3 tox – parental Ba/F3 cell viability inhibition, counter-screen for JAK2V617F inhibitor project, murine pro-B, CellTiter-Glo luminescence. inhibition, % at 5.6 µM. 220,000 tested, 1.1% active. CellTiter-Glo ATP luminescence;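 active means inhibition above a per-campaign cutoff, the mean inhibition of all tested compounds plus 3 SD, cut at about 27% in these data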;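 further: 0% = DMSO wells and 100% = JAK Inhibitor I control wells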
Ba/F3 V617F tox – reduced viability of JAK2V617F-dependent Ba/F3 cells, primary screen, JAK2V617F inhibitor project, cell-based, Ba/F3 EpoR-JAK2V617F, luminescence. ATP luminescence. inhibition, % at 5.6 µM. 220,000 tested, 1.1% active;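 active means inhibition above the campaign mean plus 3 SD over all tested compounds, cut at about 24% in these data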;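 further: cytokine-independent growth of Ba/F3 cells driven by EpoR plus mutant JAK2; 0% = DMSO-treated cells and 100% = JAK inhibitor I control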
IEC-6 tox-1 – cytotoxicity in IEC-6 intestinal epithelial cells, primary screen, cytotoxicity control for KLF5 inhibitor project, cell-based, luminescence | IEC-6 cytotoxicity, luminescence viability | AID 1825, 2009 | 290,000 tested, 0.78% active | inhibition, % at 5 µM; in the data active means inhibition above about 22%;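 further: 0% = plate median of test compound wells and 100% = cytotoxic reference compound wells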
KLF5 inhibitor – KLF5 expression inhibitors, primary screen, DLD-1 cells, luminescence; inhibition, % at 5 µM; DLD-1 KLF5 promoter-luciferase reporter; 290,000 tested, 0.23% active;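 active means inhibition above a per-plate limit of that plate's mean compound inhibition plus 3 SD, cut at about 60% in these data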;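 further: 0% = DMSO wells and 100% = LY294002 at 200 µM; higher means less KLF5 promoter-driven luciferase light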
APP 5UTR inh – inhibitors of APP translation via 5'UTR reporter, primary screen, APP 5'UTR luciferase, SH-SY5Y cells | SH-SY5Y APP 5'UTR-luciferase reporter, luminescence | inhibition, % at 2 µM | 190,000 tested, 0.82% active | AID 1285, 2008;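 active means inhibition above a set limit, derived from the sample mean plus 3 SD, cut at about 45% in these data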
aSyn 5UTR inh – MLPCN primary screen, SNCA 5' untranslated region | 300,000 tested, 0.82% active | inhibition, % (tested at 7.5 µM) | alpha-synuclein 5'UTR reporter, inhibitor activity; in the data active means inhibition above about 60%;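 further: H4 neuroglioblastoma cells stably carrying SNCA 5'UTR luciferase fusion; 0% = DMSO wells and 100% = positive control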
KLF5 inh confirm – KLF5 expression inhibitors, confirmation, DLD-1 cells, luminescence. shares compounds with KLF5 inhibitor. DLD-1 KLF5 promoter firefly luciferase reporter. inhibition, % at 4 µM. 610 tested, 79% active. AID 1834, 2009;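 active means inhibition above a set limit taken from the earlier primary screen, cut at about 63% in these data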;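 further: 0% = DMSO wells and 100% = LY294002 at 200 µM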
IEC-6 tox-2 – cytotoxicity in rat IEC-6 cells, cytotoxicity control for KLF5 inhibitor project, cell-based, luminescence, triplicate; shares compounds with KLF5 inhibitor; IEC-6 rat intestinal cells, viability luminescence; inhibition, % at 4 µM; 610 tested, 56% active; AID 1905, 2009; in the data active means inhibition above about 23%;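 further: cells exposed to compounds for 48 hours before viability read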
Starred values were filed as active, the others as inactive; / = no result shown.

SMILES | BaF3 tox | Ba/F3 V617F tox | IEC-6 tox-1 | KLF5 inhibitor | APP 5UTR inh | aSyn 5UTR inh | KLF5 inh confirm | IEC-6 tox-2
COc1ccc(N2CCN(CCNS(=O)(=O)c3ccc(C)cc3)CC2)cc1 | / | / | 5 | 11 | / | 8 | / | /
O=C(Nc1ccc(Cl)cc1F)c1cccc2ccccc12 | / | / | 6 | -41 | / | -63 | / | /
CCCn1c(C)cs/c1=N\C(=S)Nc1ccccc1 | 4 | 5 | 8 | 118* | -25 | 2 | -18 | 5
Cc1nc2ncccn2c1-c1csc(Nc2ccc(S(N)(=O)=O)cc2)n1 | / | / | -7 | -55 | / | 6 | / | /
Cc1ccc(NC(=O)c2ccccc2SCC(=O)N2CCCC2)cc1S(=O)(=O)N(C)C | / | / | -2 | -15 | / | 9 | / | /
COc1cccc2c1C(CO)N1C(C#N)C3CC(C(=O)O)C(C1C2)N3C (configuration not stated) | 95* | 94* | 100* | 110* | / | / | 109* | 100*
O=C1CCCC/C1=C/Nc1cccc(C(F)(F)F)c1 | 5 | -1 | -2 | -6 | 4 | -32 | / | /
COC(=O)c1cc(NS(=O)(=O)c2ccc(C(C)C)cc2)ccc1N1CCOCC1 | 5 | -4 | 3 | -2 | / | -8 | / | /
Cc1c(C(c2ccc(C(=O)O)cc2)c2c(C)n(C)n(-c3ccccc3)c2=O)c(=O)n(-c2ccccc2)n1C | / | / | 1 | -16 | / | -2 | / | /
Cc1ccc2c(c1)COc1c3ccc(C(=O)O)cc3nn1-2 | / | / | -4 | 92* | / | 51 | 9 | -7
O=C(Nc1cccc(O)c1)c1cc(-c2ccc3c(c2)OCO3)on1 | / | / | 0 | 83* | / | 69* | 72* | -7
Cc1ccc(S(=O)(=O)Nc2ccccc2-c2ccccc2NS(=O)(=O)c2ccc(C)cc2)cc1 | 8 | -2 | -3 | 13 | -3 | -4 | / | /
CC(C)(C)c1ccc(-c2noc(CCC(N)=O)n2)cc1 | 6 | 5 | 6 | 86* | 72* | 91* | 85* | -4
CCOc1ccccc1NC(=O)CN1CCCCCC1 | / | / | -1 | 0 | / | 19 | / | /
Cc1ccc2nc(NC(=O)CCCc3nc4ccccc4s3)sc2c1 | 21 | 2 | -1 | 88* | -62 | 45 | 98* | 6
O=Cc1ccc2ccc3cccnc3c2n1 | / | / | 2 | 78* | / | 12 | -4 | -5
CSc1nc(N(C)NC(=O)c2ccc(F)cc2)c2ccccc2n1 | 73* | 72* | 78* | 79* | 95* | 77* | 78* | 61*
CN(C(=O)COC(=O)/C=C/c1cccc([N+](=O)[O-])c1)C1CCS(=O)(=O)C1 (configuration not stated) | 0 | -3 | -5 | 83* | / | -22 | 97* | -3
COc1ccc(C(=O)/C=C/C(=O)N(Cc2ccccc2)C(C(=O)NC2CCCCC2)c2ccncc2)c(O)c1 (configuration not stated) | 6 | 0 | 0 | -18 | 8 | 22 | / | /
COc1ccc2oc(CS(=O)c3ccccc3)c(C(=O)O)c2c1 (configuration not stated) | / | / | -6 | -1 | / | -6 | / | /
Oc1cccc2ccc(Nc3ccccn3)nc12 | 76* | 98* | -3 | 105* | 80* | 98* | 102* | 14
COc1cccc(C(=O)O/N=C(\N)c2ccccn2)c1OC | / | / | -1 | -137 | / | -74 | / | /
CCOC(=O)c1sc(NC(=O)c2cc3c(s2)CCC(C)C3)nc1C (configuration not stated) | 3 | -1 | 0 | 86* | -16 | -101 | 88* | 9
COC(=O)c1c(C(=O)OC)c(-c2ccc(Cl)cc2)n2c1CS(=O)(=O)C2 | 7 | 1 | 2 | -9 | -1 | 6 | / | /
COC(=O)C1(C)NC(c2ccc(OC)cc2)C2C(=O)N(c3ccccc3)C(=O)C21 (configuration not stated) | / | / | -3 | -37 | / | 7 | / | /
